High-throughput results from PubChem.
Sampled rows, rich in hits. Any-hit rate of the full collection: about 1.9%.
S1P2 ag = S1P2 (human) receptor agonism | O95136 | S1P2-expressing cell line, agonist reporter read-out | activation, % at 4.5 µM | actives 0.46% (n = 97,000) | AID 729; in the data active = activation above about 16%;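 note: 0% = vehicle low control and 100% = maximal reference agonist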
GALR2 blocker = blocks the human galanin receptor 2. O43603. GALR2-expressing cells, antagonist mode. inhibition, % at 4 µM. actives 0.39% (n = 140,000); in the data active = inhibition above about 27%;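 note: cells stimulated with galanin 1-16 at roughly its EC80; 0% = agonist challenge control and 100% = basal control without agonist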
FAK blocker = FAK (human) kinase inhibition | Q05397 | biochemical FAK kinase activity assay | inhibition, %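 (tested at 7 µM)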 | actives 0.84% (n = 97,000); in the data active = inhibition above about 19%;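 note: 0% = DMSO and 100% = reference compound high control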
Target sequence (Q05397 whole entry, looked up): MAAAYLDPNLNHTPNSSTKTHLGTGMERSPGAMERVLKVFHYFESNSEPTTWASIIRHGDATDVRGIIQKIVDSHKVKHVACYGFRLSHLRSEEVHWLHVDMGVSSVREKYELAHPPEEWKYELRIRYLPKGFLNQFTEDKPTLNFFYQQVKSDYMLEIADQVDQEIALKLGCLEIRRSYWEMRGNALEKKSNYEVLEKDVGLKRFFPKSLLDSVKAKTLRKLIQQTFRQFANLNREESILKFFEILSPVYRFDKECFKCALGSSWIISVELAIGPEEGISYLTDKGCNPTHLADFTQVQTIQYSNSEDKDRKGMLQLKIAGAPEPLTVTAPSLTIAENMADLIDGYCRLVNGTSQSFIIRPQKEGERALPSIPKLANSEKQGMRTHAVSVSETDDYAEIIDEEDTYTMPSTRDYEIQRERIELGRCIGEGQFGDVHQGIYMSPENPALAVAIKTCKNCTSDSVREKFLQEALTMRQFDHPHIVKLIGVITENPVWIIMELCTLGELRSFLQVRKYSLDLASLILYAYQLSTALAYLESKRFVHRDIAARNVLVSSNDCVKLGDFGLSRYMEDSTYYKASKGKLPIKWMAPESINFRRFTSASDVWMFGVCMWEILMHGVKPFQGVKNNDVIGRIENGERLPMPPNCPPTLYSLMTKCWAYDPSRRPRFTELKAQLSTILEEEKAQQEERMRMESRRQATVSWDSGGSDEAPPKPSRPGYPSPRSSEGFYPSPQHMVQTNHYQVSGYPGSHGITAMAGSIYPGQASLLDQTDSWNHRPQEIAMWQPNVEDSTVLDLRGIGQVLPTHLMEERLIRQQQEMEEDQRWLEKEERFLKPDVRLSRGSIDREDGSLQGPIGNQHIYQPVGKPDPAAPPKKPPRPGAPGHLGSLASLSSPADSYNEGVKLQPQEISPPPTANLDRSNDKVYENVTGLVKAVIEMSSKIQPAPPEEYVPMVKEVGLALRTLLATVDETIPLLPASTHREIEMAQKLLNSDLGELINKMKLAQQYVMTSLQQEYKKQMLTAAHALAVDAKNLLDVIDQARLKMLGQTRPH
GALR2 ag = agonists of human galanin receptor 2 (GALR2); O43603; GALR2-expressing cells, agonist activation read-out; activation, % (concentration not given with the values); actives 0.48% (n = 140,000); AID 803; in the data active = activation above about 5%, passing the limit was not always enough;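 note: 0% = vehicle buffer wells and 100% = reference agonist at full effect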
S1P2 blocker = S1P2 (human) receptor antagonism; AID 736; O95136; cell-based S1P2 antagonist assay, inhibition at 5 uM; inhibition, % at 5 µM; actives 0.21% (n = 97,000); in the data active = inhibition above about 45%;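 note: CRE beta-lactamase reporter cells expressing human S1P2 stimulated with S1P; 0% = agonist at EC80 alone and 100% = agonist plus reference antagonist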
sdo1 growth = restores growth of sdo1-depleted yeast | S. cerevisiae sdo1-depleted JHY4D growth rescue, OD600 30 h; stronger effect = higher value; pdr5 snq2 efflux-pump mutant strain | z-score at 10 µM | actives 0.21% (n = 140,000) | AID 817;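 active = z-score above 3 at both the 24 hr and the 30 hr optical density reads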;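 note: z-score against mean and SD of all compound wells on the same plate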
sdo1 rescue conf = confirmation of growth rescue in SDO1-depleted yeast, bone marrow failure | S. cerevisiae JHY4D (SDO1-depleted) growth rescue, OD600, 30 h; stronger effect = higher value; efflux-deficient strain, SNQ2 and PDR5 mutated | AID 949 | OD recovery (no concentration beside the values) | shares compounds with sdo1 growth | actives 44% (n = 440);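 active = yeast growth recovered at 30 hours, either rising with dose fitted slope above 0.001 or with average optical density gain above 0.07, some results past the limit were not filed as active; inactive = growth falling with dose or no effect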;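 note: gain in OD600 from 0 h to 30 h averaged across all seven doses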
Numbers without * were called inactive; nt = no result shown.

SMILES	S1P2 ag	GALR2 blocker	FAK blocker	GALR2 ag	S1P2 blocker	sdo1 growth	sdo1 rescue conf
Cc1nc2ccccc2c(=O)n1/N=C/c1cccnc1	0	-2	0	-1	1	3.1*	0.053
COc1cccc(N2CCN(c3ncnc4c3[nH]c3ccccc34)CC2C)c1 (stereo not given)	nt	21	nt	0	nt	-2	nt
Clc1cccc(/C(Cc2nc3ccccc3[nH]2)=N\Nc2ccccc2)c1	nt	13	nt	-1	nt	-2.4	nt
COc1cc(CNCc2ccccn2)ccc1OCc1cccc(Cl)c1	-5	0	1	-1	17	7.7*	0.072*
COc1ccc(CC(NC(C)=O)C(=O)NC2CCN(S(=O)(=O)c3cccc4ccccc34)CC2)cc1OC (stereo not given)	-3	-3	0	-2	2	2.1	0.097*
CCOc1cc(C2C3=C(CCCC3=O)N(CCC(=O)O)C3=C2C(=O)CCC3)ccc1OS(=O)(=O)c1ccc(C)cc1	nt	-2	nt	1	nt	0.36	nt
COc1cccc(CNC(=O)C2CCCN(S(=O)(=O)c3cccc4nonc34)C2)c1 (stereo not given)	0	-2	0	-1	6	2.8	0.086*
COc1ccccc1NC(=O)CCC(=O)N/N=C(/C)c1ccc(C)cc1	nt	-12	nt	0	nt	1.3	nt
O=C(CSc1nc(Nc2ccccc2)nc(N2CCOCC2)n1)N1CCCC1	-3	2	0	-1	-35	4*	0.1
COC(=O)/C(=C\Nc1ccc(Cl)c2ccccc12)c1ncc(C(F)(F)F)cc1Cl	-11	6	-1	-3	3	-1.8	nt
Cc1cccc(NC(=O)Cc2ccc(F)cc2)c1	4	6	-1	-1	0	6.8*	0.075*
NC(=O)c1ccc(NC(=O)COC(=O)c2c3c(nc4ccccc24)/C(=C\c2cccs2)CCC3)cc1	nt	23	nt	3	nt	0.63	nt
O=C(CSc1nc(Cc2ccccc2)nc2ccccc12)c1ccc2c(c1)OCCO2	-1	-25	-7	0	-6	-1	nt
CCCc1nnc(NC(=O)C(CC)OC(=O)c2cc(C)nc3ccccc23)s1 (stereo not given)	0	4	3	-1	7	12*	0.039
CC(C)(C)NC(=O)C1CCN(C(=O)c2ccc(Br)cc2)CC1	-1	0	2	-1	-8	-0.16	nt
C/C(=N/NC(=O)c1ccc(C)s1)c1cccc(NC(=O)COc2ccc(Cl)cc2Cl)c1	0	1	0	-2	-15	1.6	0.063
Cc1nc(S(=O)(=O)N2CCOCC2)c(C#N)c(C)c1Cl	-10	3	-2	-3	13	3.8*	0.087*
Cc1ccc(S(=O)(=O)N2CCSC2c2ccco2)cc1 (stereo not given)	-2	4	-1	-1	9	0.69	nt
COc1ccc(OC)c(C2CC(=O)N3CN(c4ccccc4)CSC3=C2C#N)c1 (stereo not given)	-5	-9	0	-2	-5	0.7	nt
C=CCN1C(=O)/C(=C/c2ccc(O)cc2)S/C1=N/c1nccs1	nt	-5	nt	2	nt	-2	nt
CCCCN(C(=O)c1cc2ccccc2o1)c1c(N)n(CCC)c(=O)[nH]c1=O	nt	4	nt	-1	nt	1.8	nt
CCCCCCCC#Cc1ccccc1/C=N/S(=O)c1ccc(C)cc1 (stereo not given)	nt	3	nt	-2	nt	13*	0.067
COc1cc(/C=C/C(=O)c2ccc(NS(=O)(=O)c3ccc(C)cc3)cc2)cc(OC)c1O	nt	17	nt	0	nt	11*	0.055
CC1CCc2c(sc3nc(SCC(=O)NCc4ccco4)nc(N)c23)C1 (stereo not given)	-5	3	2	0	2	-1.2	nt
CCOC(=O)c1[nH]c(COC(=O)C2CC(=O)N(Cc3ccccc3)C2)c(C(=O)OCC)c1C (stereo not given)	0	-13	5	-4	-11	4.6*	0.046
SMILES	S1P2 ag	GALR2 blocker	FAK blocker	GALR2 ag	S1P2 blocker	sdo1 growth	sdo1 rescue conf
Cc1cc(-c2ccccc2)n2nc(C)c(C#N)c2n1	-2	-1	2	-2	-11	12*	0.067
COc1ccc(CNc2nc3c(c(=O)n(Cc4ccc(Br)cc4)c(=O)n3C)n2C)cc1	-2	-2	6	-1	16	-0.01	0.069
Cn1c(=O)c2c(nc(N3CCCC3)n2CC(O)CO)n(C)c1=O (stereo not given)	-12	4	3	0	-8	2.2	0.097*
COc1ccc(CCN2C(=O)c3cccc4cccc(c34)C2=O)cc1OC	-8	15	-3	-1	8	1.2	0.094*
Cc1occc1C(=O)NNC(=O)c1ccccc1Br	nt	-11	nt	0	nt	0.88	nt
O=C(NCc1cccnc1)/C(=C/c1ccc(-c2cccc(C(F)(F)F)c2)o1)NC(=O)c1ccccc1	-3	9	-1	-2	-4	0.16	nt
Cc1ccc(C(=O)NCCCN2CCOCC2)o1	-3	1	1	-2	-14	2.3	0.046
COc1ccc(OC)c(NC(=S)NCCN2CCOCC2)c1	nt	-4	nt	-2	nt	3.9*	0.037
COC(=O)COc1ccc2occ(C(C)=O)c2c1	0	3	0	0	1	3.6*	0.11*
CCN(CC)c1ccc(NC(=O)COC(=O)/C=C/c2nc3ccccc3s2)cc1	nt	-5	nt	0	nt	-0.63	nt
CSc1ncc(Cl)c(C(=O)C(C#N)c2nc3c(C)cc(C)cc3c(=O)[nH]2)n1 (stereo not given)	nt	5	nt	-1	nt	0.3	nt
C=CCc1ccc(OCC(O)CN2CCCCC2C)c(OC)c1 (stereo not given)	-5	-6	11	-1	2	0.58	nt
O=[N+]([O-])c1ccc(NCCCNS(=O)(=O)c2ccccc2)c(Cl)c1	nt	16	nt	-2	nt	-0.69	nt
CN1CCN(CC(=O)Nc2ccc(OCc3ccccc3)cc2)CC1	-6	12	2	-3	-13	4.4*	0.055
Cc1ccc(S(=O)(=O)N2CCN(CC(=O)NC(=O)NCc3ccccc3)CC2)cc1C	-7	7	-1	-2	4	1.6	nt
COc1ccc(C(=O)Nc2nnc(-c3ccco3)s2)cc1	1	-4	-2	-3	-26	0	nt
Cc1cc(N2CCOCC2)nc(SCC(=O)c2ccccc2)n1	nt	8	nt	-2	nt	0.31	0.085*
COc1ccc2nc3ccccc3nc2c1NC(=O)c1ccc(Cl)cc1Cl	nt	-3	nt	-1	nt	1.6	0.096
CC12CCC(C(=O)Nc3nccs3)(OC1=O)C2(C)C (stereo not given)	-3	10	1	-1	15	3*	0.091*
Cc1ccc(C(=O)COC(=O)c2ccc(Br)o2)cc1C	-2	-3	2	-1	0	3.7*	0.081*
C=CCSc1nncn1/N=C/c1ccc(OC)cc1	-9	-2	4	-1	11	-0.06	nt
